The sample as a whole holds a higher share of hits than the screen did.
FECH block: blocks human mitochondrial ferrochelatase activity; calls only at 10 µM (by protocol); 20,000 compounds, 3.3% hits; P22830; purified FECH, Ni-mesoporphyrin absorbance 550 nm;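 active = enzyme reaction rate more than 3 SD below the solvent-only control wells on the same plate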;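 also: lower slope than DMSO wells means FECH inhibition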
Each line names hits and unclear results; the compound was inactive in the other large screens.

NC(=O)c1ccccc1NC(=O)c1cccn(Cc2cccc(Cl)c2)c1=O	none
O=C(Nc1ccon1)c1cccn(Cc2cccc(Cl)c2)c1=O	FECH block active
NC(=O)c1ccc(NC(=O)c2cccn(Cc3cccc(Cl)c3)c2=O)cc1	none
CN1CCN2CCN(C(=O)CCn3ccc(=O)[nH]c3=O)CC2C1 (stereo not given)	none
Cc1ccnc(CC(C)N(C)Cc2c(C)nn(C(C)(C)C)c2C)c1 (stereo not given)	none
